PubChem BioAssay
Active and inactive are the calls of the source.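 How the source made its calls, unless noted: active means inhibition of the reporter signal at or above 50%; inactive means inhibition below 50%.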

Experiments:
[1] = inhibitors of TNFa-induced NFkB p65 translocation, primary screen, imaging, HUVEC, MLSMR starter and 10KST1 sets (AID 438;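 active means inhibition above 20% together with a positive visual image hit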;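 further: compound added about 3h40 before a 20 min TNFalpha stimulation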;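 on inhibition: signal is the nuclear over cytoplasmic p65 intensity ratio per well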); settings: HUVEC TNFa-induced p65 nuclear translocation; cell count: measured here: nuclei count (cytotoxicity indicator), at 2.08 µM; inhibition: at 2 µM, stronger effect = higher value, 0% TNFa-plus-vehicle, 100% no-TNFa wells
[2] = reduction of polyQ htt aggregates in cells – imaging, exon1htt(103Q)mCFP cells, high-content imaging, primary screen (AID 483;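 active means visual image review flags a hit and inhibition of aggregation exceeds 20%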;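 further: compound exposure lasted 3 days before fixation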;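 on nuclei count: percent of the per-plate median nuclei count of sample wells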); settings: exon1htt(103Q)mCFP cell line, aggregate imaging, at 2 µM; inhibition of aggregation: stronger effect = higher value; nuclei count: measured here: cell count, toxicity
[3] = endothelial E-selectin expression blockers – imaging, HUVEC, immunofluorescence, MLSMR starter and 10KST1 sets, primary screen (AID 487;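 active means visually confirmed hit in the image check and inhibition above 20%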;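 on inhibition: signal is fraction of cell area covered by stained E-selectin grains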;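 on nuclei count: 100% = median nuclei count of all wells on the same plate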); settings: HUVEC TNFalpha-induced E-selectin immunofluorescence imaging, at 2 µM; inhibition: stronger effect = higher value; nuclei count: measured here: cell number, toxicity
[4] = Primary imaging screen for DUSP6 inhibitors that restore phospho-Erk in transfected HeLa cells, chemical complementation (AID 609;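 active means compounds giving at least 50% inhibition in the cell-based MKP-3 phosphatase rescue imaging test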;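 on inhibition: phospho-Erk level distribution per well compared with pooled transfected vehicle control wells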); settings: HeLa MKP-3 transfected, phospho-Erk imaging KS statistic, at 10 µM, cells stimulated with TPA for 15 min
[5] = molecular target: Dual specificity protein phosphatase 6 (Homo sapiens) (UniProt Q16828); test: as above; settings: HeLa MKP-3 transfected, phospho-Erk imaging KS statistic; at 10 µM; stronger effect = higher value; cells stimulated with TPA for 15 min
Chain of Dual specificity protein phosphatase 6 (Homo sapiens) (Q16828 whole entry, looked up): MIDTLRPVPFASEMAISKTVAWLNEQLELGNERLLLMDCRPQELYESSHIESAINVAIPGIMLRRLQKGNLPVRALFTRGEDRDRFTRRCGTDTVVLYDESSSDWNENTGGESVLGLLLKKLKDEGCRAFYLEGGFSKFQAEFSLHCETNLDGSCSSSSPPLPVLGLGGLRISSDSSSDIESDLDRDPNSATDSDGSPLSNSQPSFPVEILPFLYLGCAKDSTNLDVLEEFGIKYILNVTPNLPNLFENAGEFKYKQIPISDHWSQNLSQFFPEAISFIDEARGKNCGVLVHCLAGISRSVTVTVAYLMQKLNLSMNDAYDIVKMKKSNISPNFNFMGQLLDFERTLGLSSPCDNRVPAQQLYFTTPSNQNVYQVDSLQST

[6] = molecular target: Voltage-gated potassium channel subunit beta-2 (Rattus norvegicus) (UniProt P62483); test: inhibitors of rat Kvbeta2 reductase activity – biochemical, NADPH fluorescence, primary screen (AID 622;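 active means fluorescence slope higher than the sample average by over 3 SD, cut at about -0.22 in these data, passing the limit was not always enough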;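 further: slope of raw intensity against log time taken from 70 to 1610 s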); settings: recombinant KvBeta, 4-cyanobenzaldehyde reduction, at 10 µM, stronger effect = higher value
Chain of Voltage-gated potassium channel subunit beta-2 (Rattus norvegicus) (P62483 whole entry, looked up): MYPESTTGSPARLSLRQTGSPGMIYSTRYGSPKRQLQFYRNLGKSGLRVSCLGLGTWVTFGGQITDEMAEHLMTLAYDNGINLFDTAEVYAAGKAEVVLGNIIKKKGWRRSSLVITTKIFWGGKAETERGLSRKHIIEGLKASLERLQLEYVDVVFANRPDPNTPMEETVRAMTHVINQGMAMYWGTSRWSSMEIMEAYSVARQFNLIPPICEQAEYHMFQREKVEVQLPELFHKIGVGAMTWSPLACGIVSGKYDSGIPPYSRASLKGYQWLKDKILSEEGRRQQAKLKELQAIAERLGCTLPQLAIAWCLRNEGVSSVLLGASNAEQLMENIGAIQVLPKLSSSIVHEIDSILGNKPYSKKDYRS

[7] = molecular target: Voltage-gated potassium channel subunit beta-2 (Rattus norvegicus) (UniProt P62483); test: enhancers of rat Kvbeta2 NADPH turnover – biochemical, NADPH fluorescence, primary screen (AID 623;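 active means NADPH fluorescence slope more negative than the mean of all samples by about 3 SD, 99.7% confidence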;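 further: fluorescence intensity change per second fitted from 20 to 320 s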); settings: Recombinant KvBeta, NADPH fluorescence decrease slope, 10 min; at 10 µM; stronger effect = lower value
[8] = molecular target: Alpha-2C adrenergic receptor (Homo sapiens) (UniProt P18825); test: compounds altering alpha2C-coupled GIRK flux – cell-based, HEK293 alpha2C/GIRK1/2, thallium flux, primary screen (AID 624;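 active means fluorescence slope after compound addition differing from the mean of all screened samples at 99.7% confidence, in either direction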;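 further: slope of fluorescence ratio to pre-addition baseline per second over 15 to 24 s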); settings: thallium flux BTC fluorescence, at 10 µM, actives lie on both sides
Chain of Alpha-2C adrenergic receptor (Homo sapiens) (P18825 whole entry, looked up): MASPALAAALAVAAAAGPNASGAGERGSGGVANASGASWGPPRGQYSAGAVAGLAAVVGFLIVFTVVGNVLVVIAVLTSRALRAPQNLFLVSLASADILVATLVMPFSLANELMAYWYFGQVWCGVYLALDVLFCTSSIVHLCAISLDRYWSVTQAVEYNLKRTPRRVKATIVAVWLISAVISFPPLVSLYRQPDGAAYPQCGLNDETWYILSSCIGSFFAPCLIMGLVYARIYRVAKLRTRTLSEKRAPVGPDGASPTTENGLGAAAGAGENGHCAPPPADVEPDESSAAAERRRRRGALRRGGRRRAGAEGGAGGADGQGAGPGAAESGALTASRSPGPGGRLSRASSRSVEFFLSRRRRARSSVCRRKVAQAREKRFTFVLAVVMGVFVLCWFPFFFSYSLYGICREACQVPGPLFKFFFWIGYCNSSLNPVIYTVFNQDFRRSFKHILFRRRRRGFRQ

[9] = molecular target: Muscarinic acetylcholine receptor M4 (Homo sapiens) (UniProt P08173); test: M4-linked GIRK flux change, two-sided – cell-based, HEK293 M4/GIRK, thallium flux, BTC-AM, M4 allosteric agonist project, primary screen (AID 625;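 active means fluorescence slope after compound addition differing from the mean of all tested samples at 99.7% confidence, mostly higher but some lower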;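 further: thallium influx through GIRK channels coupled to M4 in HEK293 cells with BTC-AM dye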); settings: at 10 µM, actives lie on both sides
Chain of Muscarinic acetylcholine receptor M4 (Homo sapiens) (P08173 whole entry, looked up): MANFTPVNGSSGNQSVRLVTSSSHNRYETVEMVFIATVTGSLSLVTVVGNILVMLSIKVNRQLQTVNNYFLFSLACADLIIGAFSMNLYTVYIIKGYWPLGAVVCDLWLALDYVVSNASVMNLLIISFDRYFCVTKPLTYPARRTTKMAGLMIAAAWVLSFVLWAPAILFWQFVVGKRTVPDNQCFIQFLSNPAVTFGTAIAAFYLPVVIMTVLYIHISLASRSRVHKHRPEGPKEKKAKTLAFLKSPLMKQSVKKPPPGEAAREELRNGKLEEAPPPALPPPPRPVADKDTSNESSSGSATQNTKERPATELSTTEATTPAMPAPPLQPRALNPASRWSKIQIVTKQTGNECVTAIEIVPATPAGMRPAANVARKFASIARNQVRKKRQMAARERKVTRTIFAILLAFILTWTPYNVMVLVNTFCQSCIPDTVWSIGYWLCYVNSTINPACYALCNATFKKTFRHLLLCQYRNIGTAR

[10] = inhibitors of larval lipid processing in zebrafish, primary screen, whole organism, PED6 fluorescence, gall bladder and intestine (AID 686;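 active means a full or partial loss of lipid-probe fluorescence in the fish gall bladder, intestine or both, judged by eye; inactive means no fluorescence loss, or compound toxic to the fish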;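 further: larvae 5 to 7 days old with five fish per well; signal comes from phospholipase A2 cleavage of quenched PED6 carried via bile; overnight exposure to compound and PED6 before scoring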); settings: Zebrafish larvae PED6 lipid processing, fluorescence scoring; screened at 20 µM (by protocol)
[11] = loss of swimming-algae plug formation – whole organism, Chlamydomonas reinhardtii, WT vs cilia-less mutant, absorbance, 96-well, primary screen (AID 463189;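 active means inhibition at or above 50% relative to wild type and mutant plate controls; inactive means inhibition below 50%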;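 further: 0% = wild type cc124 cells in DMSO and 100% = ciliumless bld1 mutant cells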); settings: Chlamydomonas reinhardtii gravitaxis, OD600 absorbance, 2 days; at 10 µM; stronger effect = higher value
[12] = blockers of RIG-like receptor reporter activation – cell-based, Sendai virus stimulus, luciferase, 10K MLSCN set, TLR/RLR signaling modifier project, primary screen (AID 602276;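 active means inhibition at or above 50% at 10 µM; inactive means inhibition below 50%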;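 further: firefly luciferase from ISG56 promoter only with Renilla not read in this screen; 0% = Sendai virus plus DMSO and 100% = medium plus DMSO without virus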); settings: HEK293 RL24 IRF3 luciferase reporter, at 10 µM, stronger effect = higher value
[13] = TLR3 IRF3 reporter activation blockers – cell-based, poly I:C stimulus, luciferase, 10K MLSCN set, primary screen (AID 602277); settings: HEK293-TLR3 RL24 IRF3 luciferase reporter, at 10 µM, stronger effect = higher value
[14] = measured here: cell density z-score
[15] = measured here: nuclear c-Myc green intensity z-score
[16] = measured here: nuclear pErk red intensity z-score, stronger effect = higher value

Structure (SMILES) | cell count [1] | inhibition [1] | inhibition of aggregation [2] | nuclei count [2] | inhibition [3] | nuclei count [3] | z-score [4, 14] | z-score [4, 15] | z-score [4, 16] | inhibition [5] | fluorescence slope [6] | NADPH fluorescence slope [7] | slope [8] | fluorescence slope [9] | outcome [10] | inhibition [11] | inhibition [12] | inhibition [13]
O=C(Nc1ccccc1C(=O)NCCCn1ccnc1)c1ccccc1 | 440 | -10.6% (inactive) | 9.5% (inactive) | 110% | -58.9% (inactive) | 90.3% | 0.245 | 0.366 | -0.747 | 3.97% (inactive) | -0.353 (inactive) | 1.7e-06 (inactive) | 0.00553 (inactive) | 0.00574 (inactive) | inactive | -14.6% (inactive) | 12.2% (inactive) | 22.1% (inactive)
CCN(CC)CCOC(=O)C1(c2ccc(OC)c(OC)c2)CCCC1 | 540 | -5.7% (inactive) | -1% (inactive) | 96.9% | -29.5% (inactive) | 96.9% | -0.552 | -0.514 | -0.16 | -13.3% (inactive) | -0.513 (inactive) | -1.5e-05 (inactive) | 0.00483 (inactive) | 0.00575 (inactive) | inactive | 0.789% (inactive) | 13.2% (inactive) | 21% (inactive)
COCCNc1oc(-c2ccc(C)cc2)nc1C#N | 405 | 1.6% (inactive) | 12.5% (inactive) | 88.9% | -23.4% (inactive) | 129% | -0.898 | 0.297 | 1.87 | 18.2% (inactive) | -0.461 (inactive) | -5.9e-05 (inactive) | 0.00692 (inactive) | 0.00552 (inactive) | inactive | 4.66% (inactive) | -24.8% (inactive) | -85.8% (inactive)
CCCN(CCC)C(=O)CC(c1ccc(F)cc1)c1ccco1 (stereo not given) | 558 | -1.8% (inactive) | 24.6% (inactive) | 92.6% | -37.9% (inactive) | 108% | 0.533 | -0.963 | -0.846 | 11.9% (inactive) | -0.467 (inactive) | -2.2e-05 (inactive) | 0.0041 (inactive) | 0.00507 (inactive) | inactive | 27.9% (inactive) | 19.1% (inactive) | 23% (inactive)
CCCCc1nc(NCCN2CCOCC2)c(C#N)c2c1COC(C)(C)C2 | 472 | -7.6% (inactive) | -37.3% (inactive) | 122% | -75.1% (inactive) | 116% | -1.08 | 2.36 | -1.06 | 3.42% (inactive) | -0.542 (inactive) | 8.4e-06 (inactive) | 0.00518 (inactive) | 0.00481 (inactive) | inactive | 98.1% (active) | 15.9% (inactive) | 10.1% (inactive)
C=CCNc1nnc(SC2CC(=O)N(c3ccc(OC)cc3)C2=O)s1 (stereo not given) | 474 | -3.2% (inactive) | -17.3% (inactive) | 121% | -46.1% (inactive) | 151% | -0.38 | -0.537 | 0.655 | 5.95% (inactive) | -0.391 (inactive) | -3.8e-05 (inactive) | 0.00566 (inactive) | 0.00596 (inactive) | inactive | 34% (inactive) | 12.1% (inactive) | -1.97% (inactive)
CCOC(=O)CSC1=C(C#N)C(c2ccc(C)cc2)C(C(=O)OC)C(=O)N1 (stereo not given) | 643 | 4.3% (inactive) | -1.7% (inactive) | 81.9% | -39.2% (inactive) | 133% | 0.598 | 0.472 | -0.921 | 2.92% (inactive) | -0.474 (inactive) | -8.1e-06 (inactive) | 0.00434 (inactive) | 0.00679 (inactive) | inactive | 6.69% (inactive) | -15.1% (inactive) | -12.7% (inactive)
O=C(NCC(F)(F)F)N1CCOCC1 | 663 | 11.2% (inactive) | 14.7% (inactive) | 106% | -23.9% (inactive) | 102% | 0.272 | 0.0222 | 0.9 | -13.3% (inactive) | -0.508 (inactive) | -3.8e-05 (inactive) | 0.0049 (inactive) | 0.00517 (inactive) | inactive | 33.2% (inactive) | 9.24% (inactive) | 15.3% (inactive)
CC(NC(=O)Nc1nccs1)(C(F)(F)F)C(F)(F)F | 649 | -2.2% (inactive) | 0.8% (inactive) | 108% | -11.3% (inactive) | 107% | -0.519 | -0.302 | -0.913 | -0.233% (inactive) | -0.47 (inactive) | -3.5e-05 (inactive) | 0.00627 (inactive) | 0.00776 (inactive) | inactive | -9.58% (inactive) | 1.15% (inactive) | 56.3% (active)
CC(C)(C)c1ccc(O)c(N)c1 | 646 | -5.1% (inactive) | 18.9% (inactive) | 115% | -65.2% (inactive) | 138% | 0.287 | -1.2 | 0.0324 | -3.95% (inactive) | -0.526 (inactive) | -7e-05 (inactive) | 0.00563 (inactive) | 0.00646 (inactive) | inactive | 15.7% (inactive) | 8.96% (inactive) | 18% (inactive)
N#CC1(c2ccccc2)CCC(=NO)CC1 (stereo not given) | 685 | -0.6% (inactive) | -8% (inactive) | 102% | 8.8% (inactive) | 86.8% | -0.0727 | 1.42 | -0.351 | -13.3% (inactive) | -0.461 (inactive) | -4.5e-05 (inactive) | 0.00512 (inactive) | 0.00503 (inactive) | inactive | -5.88% (inactive) | 10.2% (inactive) | 20.6% (inactive)
Cc1cn2c(-c3ccncc3)nnc2s1 | 443 | -7.7% (inactive) | 5.7% (inactive) | 88.7% | -73.4% (inactive) | 142% | 1.88 | 0.607 | -1.91 | 22.3% (inactive) | -0.491 (inactive) | -0.000121 (inactive) | 0.0059 (inactive) | 0.00508 (inactive) | inactive | -0.946% (inactive) | 4.57% (inactive) | 19.6% (inactive)
CC(CN1CCN(C)CC1)OC(=O)c1ccc(Cl)cc1Cl (stereo not given) | 495 | 2.7% (inactive) | -4.3% (inactive) | 89.3% | 5.7% (inactive) | 93.6% | 0.0987 | 0.463 | -0.406 | -0.624% (inactive) | -0.4 (inactive) | -7.7e-06 (inactive) | 0.00282 (inactive) | 0.00468 (inactive) | inactive | 136% (active) | 11.3% (inactive) | 23.1% (inactive)
O=C(O)CC1Sc2nc3ccccc3n2C1=O (stereo not given) | 532 | -9% (inactive) | -11.5% (inactive) | 89% | -22.4% (inactive) | 116% | -0.312 | -0.637 | -0.43 | 15.9% (inactive) | -0.49 (inactive) | -1.3e-05 (inactive) | 0.00572 (inactive) | 0.00487 (inactive) | inactive | 27.7% (inactive) | 13.8% (inactive) | 12.9% (inactive)
CCOc1cc(C2Nc3ccccc3C(=O)N2c2ccccc2OC)ccc1O (stereo not given) | 587 | -3.1% (inactive) | -2.3% (inactive) | 100% | -136% (inactive) | 124% | 0.614 | -1.2 | -0.417 | 9.07% (inactive) | -0.348 (inactive) | -3.8e-05 (inactive) | 0.0046 (inactive) | 0.0049 (inactive) | inactive | 2.2% (inactive) | -2.55% (inactive) | -13.2% (inactive)
COc1ccc(Cn2c(N)c(C#N)c3nc4ccccc4nc32)cc1OC | 497 | 2.3% (inactive) | 12.4% (inactive) | 100% | -66.5% (inactive) | 123% | 0.51 | -0.363 | -0.944 | 27.8% (inactive) | -0.285 (inactive) | -1.3e-05 (inactive) | 0.00453 (inactive) | 0.00496 (inactive) | inactive | 2.2% (inactive) | 15.4% (inactive) | 14.9% (inactive)
COc1ccc(OC)c(C2/C(=C(\O)c3ccc4c(c3)OCCO4)C(=O)C(=O)N2CCCN(C)C)c1 (stereo not given) | 490 | -0.9% (inactive) | -12.7% (inactive) | 115% | -76.5% (inactive) | 130% | 0.935 | 0.819 | -1.07 | 18.2% (inactive) | -0.459 (inactive) | -0.000132 (inactive) | 0.0076 (inactive) | 0.00426 (inactive) | inactive | 40.2% (inactive) | 11% (inactive) | 23.3% (inactive)
Cc1cc(C)n(Cc2cc(C)c(Cn3nc(C)cc3C)cc2C)n1 | 622 | 0.2% (inactive) | 15.4% (inactive) | 102% | -44.5% (inactive) | 137% | 0.927 | 1.3 | 1.6 | 1.63% (inactive) | -0.434 (inactive) | -0.000128 (inactive) | 0.00432 (inactive) | 0.00602 (inactive) | inactive | -0.144% (inactive) | 8.11% (inactive) | 0.814% (inactive)
CCSc1nnc(NC(=O)C(CC)(C(F)(F)F)C(F)(F)F)s1 | 702 | 0.2% (inactive) | -6.4% (inactive) | 106% | -53.9% (inactive) | 124% | 0.12 | -0.276 | 0.239 | -9.53% (inactive) | -0.447 (inactive) | -4.4e-05 (inactive) | 0.00447 (inactive) | 0.00559 (inactive) | inactive | 21.1% (inactive) | -0.9% (inactive) | -31.4% (inactive)
COC(=O)c1cc(Br)c(=O)n(-c2nccs2)c1 | 750 | -4.2% (inactive) | -14.3% (inactive) | 102% | -134% (inactive) | 142% | -1.41 | 0.813 | -2.4 | 38.2% (inactive) | -0.421 (inactive) | -5.6e-05 (inactive) | 0.00443 (inactive) | 0.00469 (inactive) | inactive | 6.75% (inactive) | -0.165% (inactive) | 1.38% (inactive)
